experiment: qHTS profiling of the MIPE4 collection as inhibitors of Plasmodium falciparum (DD2) proliferation (Rep 2) (AID 743346); conditions: P. falciparum Dd2 in erythrocytes, SYBR Green DNA, 72 h; at 28.5 µM unless noted
Text: Plasmodium falciparum is a virulent malarial parasite that kills 1-2 million people worldwide each year. Transmitted by mosquitoes, the sporozoite form of the parasite enters the blood stream to infect hepatocytes, where they become merozoites that infect red blood cells (erythrocytes). Within erythrocytes, merozoites begin a […] cycle of growth and division, after which the parasite is released to infect new red blood cells. Gametocytes, which form within erythrocytes as well, circulate in the bloodstream and are ingested by the mosquito, thereby completing the life cycle. To profile malarial isolates for differential chemical responses and to identify inhibitors of malarial growth, an assay that measures P. falciparum growth and replication within erythrocytes was employed. This assay uses a DNA binding fluorescent dye (SYBR Green) to detect parasite DNA following cell lysis. Because mature erythrocytes lack DNA, only Plasmodium-derived DNA is detected.
The SYBR Green viability assay was adapted from a method described previously (Plouffe et al., 2008). For screening 3 ul culture medium was dispensed into 1536 well black clear bottom plates (Aurora Biotechnologies) using a Multidrop Combi (Thermo Fisher Scientific Inc.), 23 nL compounds in DMSO were added by a pin tool (Kalypsys), and 5 ul of erythrocytes infected with P. falciparum (0.3% parasitemia, 2.5% hematocrit final concentration) were added. The plates were incubated at 37 C in a humidified incubator in 5% CO2 for 72 h, and 2 ul lysis buffer (20 mM Tris HCl, 10 mM EDTA, 0.16% saponin, 1.6% triton X, 10X SYBR Green I supplied as 10,000X […] by Invitrogen) was added to each well. The plates were mixed for 25 sec with gentle shaking and incubated overnight at room temperature in the dark. The following morning, fluorescence intensity at 485(14) nm excitation and 535(25) nm emission wavelengths was measured on an EnVision (Perkin Elmer) plate reader. Plate reads were normalized relative to the control inhibitor (0.29 uM artemisinin) and vehicle (DMSO) wells present on each plate and then corrected by an algorithm using vehicle-only control plates at the beginning and end of the compound plate stack.

Row | Structure (SMILES) | parasite growth, % of control (lower = inhibition) [%]
1 | Nc1ncnc2c1ncn2[C@@H]1O[C@H](CO)C[C@@H]1O | 57.5
2 | O=C(Nc1ccccc1Br)N[C@@H]1CCN(c2ccc(C(F)(F)F)cn2)C1 | 82.5
3 | COc1ccc(-c2cc(=O)c3c(O)cc(O)cc3o2)cc1O | 43.3
4 | COc1cc(N2CCC(N3CCN(C)CC3)CC2)ccc1Nc1ncnc(Nc2ccccc2S(=O)(=O)C(C)C)n1 | 8.07
5 | Cc1ccc(/C=N/NC(=O)c2ccccc2Oc2ccccc2)o1 | 120
6 | CC1(C)CCC2=C(O1)c1ccccc1C(=O)C2=O | 21.7
7 | O=c1[nH]cnc2c1ncn2[C@H]1CC[C@@H](CO)O1 | 101
8 | CC(=O)Oc1cc2c(s1)CCN(C(C(=O)C1CC1)c1ccccc1F)C2 (stereo not given) | 40.2
9 | CCc1ccc(OCc2ccccc2C(=O)Nc2ccc3nc(C)cc(N)c3c2)cc1 | 24.8
10 | CCOC(=O)O[C@]1(C(=O)OCCl)CC[C@@H]2[C@H]3CCC4=CC(=O)C=C[C@]4(C)[C@@H]3[C@@H](O)C[C@@]21C | 44.6
11 | CCCCCN(C)CCC(O)(P(=O)(O)O)P(=O)(O)O | 114
12 | O=c1cc(N2CCOCC2)oc2c(-c3cccc4c3sc3ccccc34)cccc12 | 25.8
13 | CO[C@H]1C=CO[C@@]2(C)Oc3c(C)c(O)c4c(O)c(c5c(c4c3C2=O)NC2(CCN(CC(C)C)CC2)N=5)=NC(=O)C(C)=CC=C[C@H](C)[C@H](O)[C@@H](C)[C@@H](O)[C@@H](C)[C@H](OC(C)=O)[C@H]1C | 12.8
14 | Nc1ncnc2c1nc(Cl)n2[C@@H]1O[C@H](CO)[C@@H](O)[C@@H]1O | 43.2
15 | CC1CCC(C(=O)N(c2cc(C#CC(C)(C)C)sc2C(=O)O)C2CCC(O)CC2)CC1 (stereo not given) | 9.42
16 | O=C(N[C@@H](c1ccccc1)[C@@H]1CCCCN1)c1cccc(C(F)(F)F)c1Cl | 26.8
17 | O=C(Nc1c(Cl)cncc1Cl)c1ccc(OC(F)F)c(OCC2CC2)c1 | 67.9
18 | COc1cccc(-c2cc(=O)c3ccccc3o2)c1N | 87.6
19 | Clc1ccc(CCC(Cn2ccnc2)Sc2c(Cl)cccc2Cl)cc1 (stereo not given) | 10.3
20 | O=c1c(-c2ccc(O)cc2)coc2cc(O)ccc12 | 89.3

Row | Structure (SMILES) | parasite growth, % of control (lower = inhibition) [%]
21 | COc1ccc(-n2c(C)c([N+](=O)[O-])c3ccc(O)cc32)cc1 | 45.7
22 | Cc1nnc(C(C)C)n1C1C[C@H]2CC[C@@H](C1)N2CC[C@H](NC(=O)C1CCC(F)(F)CC1)c1ccccc1 (stereo not given in full) | 55.4
23 | COc1cc(N2CCC(N3CCN(C)CC3)CC2)ccc1Nc1ncc(Cl)c(Nc2ccccc2S(=O)(=O)C(C)C)n1 | 5.51
24 | O=C(O)[C@H]1O[C@H](Oc2cc3oc(-c4ccccc4)cc(=O)c3c(O)c2O)[C@H](O)[C@@H](O)[C@H]1O | 57.6
25 | Cc1cccc(Nc2nc(-c3ccncc3)cs2)c1 | 42.6
26 | CN(C)CCC=C1c2ccccc2COc2ccc(CC(=O)O)cc21 | 121
27 | O=c1c(-c2ccc(O)cc2)coc2cc(O[C@@H]3O[C@H](CO)[C@H](O)[C@H](O)[C@H]3O)ccc12 | 85.3
28 | C[N+](C)(C)CC(=O)O | 93.5
29 | C=C1C(=O)OC(CCCCCCCC)C1C(=O)O (stereo not given) | 62.9
30 | O=C(O)C=Cc1ccc(O)c(O)c1 | 22.8
31 | Cn1cc(C=C2C(=O)Nc3cccnc32)c2ccccc21 | 53
32 | CO[C@H]1C=CC=C(C)C(=O)NC2=CC(=O)C(NCCN(C)C)=C(C[C@@H](C)C[C@H](OC)[C@@H](O)[C@@H](C)C=C(C)[C@@H]1OC(N)=O)C2=O | 6.75
33 | CN(C)Cc1cccc(N=C(c2ccccc2)c2c(O)[nH]c3cc(C(=O)N(C)C)ccc23)c1 | 12.9
34 | C[C@]12CC[C@@H]3c4ccc(O)cc4C[C@@H](CCCCCCCCCS(=O)CCCC(F)(F)C(F)(F)F)[C@H]3[C@H]1CC[C@H]2O (stereo not given in full) | 10.8
35 | CCOC(CN1C(=O)[C@](CC(=O)Nc2ccc(C)cc2)(NC(=O)Nc2ccc(C)cc2)c2ccccc21)OCC | 26.1
36 | CNC1CCC(N(Cc2cccc(-c3ccncc3)c2)C(=O)c2sc3c(F)ccc(F)c3c2Cl)CC1 (stereo not given) | 23.7
37 | N#CC(=C(N)Sc1ccccc1N)C(C#N)=C(N)Sc1ccccc1N | 10.6
38 | CC(C)[C@H](CO)Nc1nc(Nc2ccc(C(=O)O)c(Cl)c2)c2ncn(C(C)C)c2n1 | 29.5
39 | Cc1nc(N)sc1-c1ccnc(Nc2ccc(N3CCOCC3)cc2)n1 | 16.4
40 | COCCCCC(=NOCCN)c1ccc(C(F)(F)F)cc1 | 49

— PubChem BioAssay (NCATS)
